Data as given in the supplement of paper PMC12645437, “Orthogonal IMiD-Degron Pairs Induce Selective Protein Degradation in Cells” (ACS Chemical Biology, 2025).
In all, about 8,300 sequences were measured (“log2 fold change of degron read counts, EGFP-low vs EGFP+ sorted cells (limma voom), compound-induced degradation”: median about -1.1, highest 2% from about 3.2 on). The entries come from a sample that favours the highest values as a whole.

T1: CRBN, Q96SW2
T1 chain: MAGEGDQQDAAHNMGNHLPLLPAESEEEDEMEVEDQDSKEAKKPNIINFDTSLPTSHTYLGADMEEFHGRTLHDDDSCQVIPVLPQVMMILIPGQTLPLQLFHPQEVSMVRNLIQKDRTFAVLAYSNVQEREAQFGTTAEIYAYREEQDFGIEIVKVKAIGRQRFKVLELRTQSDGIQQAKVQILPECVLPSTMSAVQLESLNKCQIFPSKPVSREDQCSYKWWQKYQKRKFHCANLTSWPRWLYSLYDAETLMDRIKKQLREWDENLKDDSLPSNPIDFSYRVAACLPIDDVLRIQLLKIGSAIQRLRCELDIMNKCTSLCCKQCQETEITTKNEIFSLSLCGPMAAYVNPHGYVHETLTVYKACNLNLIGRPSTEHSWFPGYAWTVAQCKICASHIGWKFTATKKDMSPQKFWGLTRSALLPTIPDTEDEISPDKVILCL


Biological target: T1, CRBN, Q96SW2
Assay: log2 fold change of degron read counts, EGFP-low vs EGFP+ sorted cells (limma voom), compound-induced degradation; higher = more compound-induced degradation of the degron-EGFP fusion; degrons are variants of IKZF1/3 zinc finger 2; compound dose not given here
Details: Jurkat, 18 h
Description: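 Pooled library of 8380 IKZF3 ZF2 degron mutants (positions 146-167 varied within the IKZF3 130-189 degron; only the varied core is printed, flanks not printed) fused to EGFP with IRES-mCherry, lentivirally expressed in Jurkat cells. mCherry+ cells were treated with one IMiD compound for 18 h (dose not stated) and FACS-sorted into EGFP-low and EGFP+ populations. Degron sequences were counted by NGS, and log2FC (EGFP-low vs EGFP+) was estimated by limma voom over 3 biological replicates.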

[1] = compound: compound 19 (5-tert-butyl-thalidomide)
[2] = compound: compound 22 (5-morpholino-thalidomide)
[3] = compound: compound 33 (diphenyl IMiD analogue)
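Also: pooled lentiviral library of zinc finger degron-EGFP fusions in mCherry-positive Jurkat cells, FACS-sorted after compound exposure, with degron abundance counted by next-generation sequencing.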

Sequence | log2 fold change of degron read counts [1] | log2 fold change of degron read counts [2] | log2 fold change of degron read counts [3] | log2 fold change of degron read counts (compound: thalidomide)
FHCPICGACFTQKGNLLRHIKL [46F_47H_49P_50I_52G_53A_54C_55F_67L_, Q9UKT9] | 2.71 | 2.64 | 2.08 | 0.899
FECPICGACFTQKGNLLRHIKL [46F_47E_49P_50I_52G_53A_54C_55F_67L_, Q9UKT9] | 0.233 | -0.321 | 2.66 | 2.94
FFCPICGACFTQKGNLLRHIKL [46F_47F_49P_50I_52G_53A_54C_55F_67L_, Q9UKT9] | 3.22 | 3.44 | 2.28 | 1.16
FGCPICGACFTQKGNLLRHIKL [46F_47G_49P_50I_52G_53A_54C_55F_67L_, Q9UKT9] | 3.9 | 2.82 | 2.74 | 1.24
FKCPICGACFTQKGNLLRHIKL [46F_47K_49P_50I_52G_53A_54C_55F_67L_, Q9UKT9] | -0.511 | -2.33 | -2.58 | -0.71
FRCPICGACFTQKGNLLRHIKL [46F_47R_49P_50I_52G_53A_54C_55F_67L_, Q9UKT9] | -0.121 | 0.343 | 1.61 | 1.35
LQCEICGFFCTQKGNLLRHIKL [46L_47Q_49E_50I_52G_53F_54F_55C_67L_, Q9UKT9] | -0.636 | -0.227 | 0.554 | 1.77
FVCEICGRLFTQKGNLLRHIKL [46F_47V_49E_50I_52G_53R_54L_55F_67L_, Q9UKT9] | -1.71 | -1.28 | -0.137 | 0.207
